TGFb SMAD3 inh: qHTS for Inhibitors of TGF-b; HepG2 CAGA-GFP TGF-b/SMAD3 reporter, GFP fluorescence, 18 h; TGF-beta stimulated, 500 pg/mL final; Potency, µM (top dose mostly 46.1 µM), inactives show at the highest dose activity, negative = inhibition, usual class: inhibitors; 1.2% of 410,000 active; AID 588855, 2011; also: potency is read from the fitted curve at half-maximal effect; % is scaled to controls: 0 for no effect and ±100 for the full control effect; nearly all actives have a fitted effect of over 65% in size
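First, reporter cells (HEPG2 CAGA-GFP) rested 2 h at 37 degrees C. Next, compounds were pinned in and TGF-beta added to 500 pg/mL final. After 18 h, GFP was imaged per cell and summed per well.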
DT40 TDP1 no CPT: qHTS for Inhibitors of human tyrosyl-DNA phosphodiesterase 1 (TDP1): qHTS in cells in absence of CPT | DT40 Tdp1-/- hTDP1 cells, no CPT, ATP luminescence, 48 h | Potency, µM (highest dose often 46.2 µM), without a hit: top-dose activity change, negative = growth inhibition, usual class: inhibitors | 15% of 420,000 active; also: potency is read from the fitted curve at half-maximal effect; % is scaled to controls: 0 for no effect and ±100 for the full control effect; nearly all actives have a fitted effect of over 55% in size
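Chicken DT40 Tdp1-/- cells complemented with human TDP1, screened without camptothecin (DMSO vehicle only), 400 cells/well. Compounds pin-transferred, cells incubated at 37 °C for at least 48 hr. Growth read as ATP-dependent luminescence (CellTiter-Glo, 30 min at RT).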
HepG2 viability: qHTS for Inhibitors of TGF-b: Cytotox Counterscreen; HepG2 CAGA-GFP viability, ATP luminescence, 18 h; Potency, µM (titrated, usually from 46.1 µM), inactives show top-dose activity change, negative = cytotoxicity, most hits filed as cytotoxic; 0.76% of 410,000 active; AID 588856, 2011; also: potency is read from the fitted curve at half-maximal effect
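CellTiter-Glo luminescence gave cytotoxicity after 18 hours at 37 degrees C. The cells were HepG2 CAGA-GFP in 1% FBS DMEM, stimulated with 500 pg/mL TGF-beta after compound addition. %Activity was normalised to no-cell wells (complete cell-killing) and DMSO (no toxicity), and curves were fitted and classified.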
TDP1 block: qHTS Assay for Inhibitors of Tyrosyl-DNA Phosphodiesterase (TDP1); recombinant TDP1, AlphaScreen DNA substrate cleavage; Potency, µM (series often up to 130 µM), without a hit: at the highest dose activity change, negative = inhibition, hits mostly inhibitors; 0.28% of 350,000 active; also: potency is read from the fitted curve at half-maximal effect; % is scaled to controls: 0 for no effect and ±100 for the full control effect; nearly all actives have a fitted effect of over 40% in size
Target sequence (Q9NUW8 whole entry, looked up): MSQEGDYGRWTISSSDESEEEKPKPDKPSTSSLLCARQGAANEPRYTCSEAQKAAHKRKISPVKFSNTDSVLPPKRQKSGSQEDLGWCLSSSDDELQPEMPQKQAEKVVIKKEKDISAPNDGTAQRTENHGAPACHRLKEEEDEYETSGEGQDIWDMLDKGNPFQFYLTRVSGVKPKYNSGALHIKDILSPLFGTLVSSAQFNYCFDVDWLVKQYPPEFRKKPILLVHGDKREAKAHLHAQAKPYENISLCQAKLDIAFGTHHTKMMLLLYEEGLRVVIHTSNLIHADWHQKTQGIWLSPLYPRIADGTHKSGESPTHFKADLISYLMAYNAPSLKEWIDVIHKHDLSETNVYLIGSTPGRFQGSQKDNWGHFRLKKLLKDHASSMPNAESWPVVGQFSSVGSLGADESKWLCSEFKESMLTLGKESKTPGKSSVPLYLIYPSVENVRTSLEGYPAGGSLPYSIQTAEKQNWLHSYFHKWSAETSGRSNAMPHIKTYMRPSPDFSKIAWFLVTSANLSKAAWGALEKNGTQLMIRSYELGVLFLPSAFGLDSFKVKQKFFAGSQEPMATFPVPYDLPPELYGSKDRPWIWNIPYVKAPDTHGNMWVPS
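AlphaScreen read-out: signal falls as enzyme removes the 3' tyrosine-FITC from a 5'-biotinylated DNA oligo (15 nM, 5 min, RT). Enzyme was E. coli-made recombinant Tdp1 at 1 nM, exposed to compound for 15 min beforehand; beads 10 ug/ml, 10 min.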
IL-1B inflam inh: qHTS for Inhibitors of Inflammasome Signaling: IL-1-beta AlphaLISA Primary Screen | AID 743279, 2014 | activity change, % at 57.5 µM | THP-1 LPS/ATP IL-1B secretion, AlphaLISA, 16 h; stronger effect = lower value | 4.7% of 360,000 active; in the data active = activity change below about -50%; inconclusive = mostly about -30% to -49%; also: % is scaled to controls: 0 for no effect and ±100 for the full control effect
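THP-1 cells pretreated 1 hr with compounds (up to 57.5 uM final), then stimulated with LPS (250 ng/mL final) plus ATP (1.25 mM final); secreted IL-1B measured by AlphaLISA after 16 hr, decreased signal indicating inhibition.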
TDP1 cell CPT: qHTS for Inhibitors of human tyrosyl-DNA phosphodiesterase 1 (TDP1): qHTS in cells in presence of CPT; chicken DT40 Tdp1-/-;hTDP1 cells + 20 nM CPT, ATP luminescence, 48 h; Potency, µM (titrated, usually from 46.2 µM), for inactives: at the top dose activity change, negative = growth inhibition, most hits filed as inhibitors; 12% of 420,000 active; also: potency is read from the fitted curve at half-maximal effect; % is scaled to controls: 0 for no effect and ±100 for the full control effect; nearly all actives have a fitted effect of over 55% in size
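Cell growth measured by CellTiter-Glo luminescence after a minimum 48 h, 37 C compound exposure with 20 nM CPT in Tdp1-knockout DT40 cells stably expressing hTDP1, seeded 400/well; qHTS titration format.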
An asterisk follows results filed as active; ? = inconclusive; nt = no result given; [ ] = another dose, or the depositor's remark. This is a sample that favours compounds with a hit; in the whole collection about 18% have one here. Unless noted, calls follow the shape of the dose curve; as a rule, active = well fitted curve in the direction sought with a large enough effect; inconclusive = small, poorly fitted or top-dose-only effect, or another doubt; inactive = no such curve, though single readings can be large; an effect the other way counts as inactive or inconclusive.

SMILES	TGFb SMAD3 inh	DT40 TDP1 no CPT	HepG2 viability	TDP1 block	IL-1B inflam inh	TDP1 cell CPT
COc1ccc2c(c1)c(CC(=O)NCc1ccc3c(c1)OCO3)c(C)n2C(=O)c1ccc(Cl)cc1	nt	nt	nt	-1%	nt	nt
Cc1cccc(OCCn2c(SCC(=O)O)nc3ccccc32)c1	-1%	nt	-14%	2%	nt	nt
Cc1ccc2nc(-c3ccc(Cl)cc3)c(Cc3cccc(Cl)c3)n2c1	nt	?	nt	nt	-12	?
N#CCCN(Cc1cccnc1)C(=O)c1sc2cc(F)ccc2c1Cl	?	15µM*	-14%	0%	5	?
COc1cccc2sc(N3CCN(C(=O)C4COc5ccccc5O4)CC3)nc12 (centres undefined)	?	?	-7%	8%	-7	?
Cc1ccc(-c2csc3nc(C)n(-n4c(C)ccc4C)c(=O)c23)o1	-6%	21µM*	-8%	11%	1	21µM*
CCOC(=O)c1ccc(NC(=O)Nc2ccc(Cl)cn2)cc1	-1%	-18%	0%	3%	0	-17%
O=C(CSc1nnc(CCc2ccccc2)n1-c1ccc(Cl)cc1)c1ccccc1	?	23µM*	-27%	-3%	-64*	?
CCN(c1ccccc1)S(=O)(=O)c1ccc(C(=O)Nc2nnc(CSC)o2)cc1	-2%	9.2µM*	-2%	11%	69	?
Cc1nnc(N2C(=O)c3oc4ccccc4c(=O)c3C2c2cccc(OCCC(C)C)c2)s1 (centres undefined)	-1%	?	-24%	-1%	nt	-6%
COc1ccc(C(C(=O)Nc2ccc3c(c2)OCCO3)n2c(=O)c(-c3cc4ccccc4[nH]3)nc3ccccc32)cc1 (centres undefined)	nt	?	nt	nt	-13	?
COc1cc2nc(C)sc2cc1SC	2%	?	8%	7%	4	?
CCCN1CCN(CCCNC(=O)c2ccc3c(c2)sc2nc(-c4ccc(OCC)cc4)cn23)CC1	28%	2.9µM*	-27%	-2%	nt	1.8µM*
CC(c1ccco1)N(C(=O)COc1ccc(Cl)cc1Cl)c1ccccn1 (centres undefined)	1%	21µM*	1%	5%	?	?
Cc1cc(C)c(Cn2c3ccccc3c3cnn(CC(=O)NCc4cccs4)c(=O)c32)c(C)c1	14%	21µM*	0%	5%	nt	15µM*
CC(C)c1ccccc1NC(=O)C(Cc1c[nH]c2ccccc12)NC(=O)OC(C)(C)C (centres undefined)	?	?	-18%	nt	nt	18µM*
O=C(Nc1ccccc1Cc1ccccc1)c1ccncc1	14%	11%	6%	5%	-4	-14%
COC(=O)[C@@H]1C[C@H]1[C@@H](NC(=O)c1cccnc1)c1ccccc1	nt	nt	nt	1%	nt	nt
Cc1ccc(N=Cc2cc(Cl)cc(Cl)c2O)nc1	-6%	-24%	-23%	1%	60	?
Cc1ccc(NC(=O)C(Nc2cccc(C)c2)c2ccccc2)cc1 (centres undefined)	?	18µM*	-29%	5%	-15	?
O=C(c1cccc([N+](=O)[O-])c1)N1CCN(c2ccc(Cl)cc2)CC1	-1%	15µM*	5%	0%	-1	21µM*
O=C(Nc1cccc(C(F)(F)F)c1)C1CCN(c2nnc(-n3cccc3)s2)CC1	?	21µM*	-6%	3%	nt	?
CC(=O)Nc1cc(-c2ccc(N)cc2)cn2c(-c3cccc(C(F)(F)F)c3)cnc12	-17%	16µM*	-19%	nt	-10	16µM*
COc1ccc(C2C(C(=O)N3CCN(C)CC3)c3ccccc3C(=O)N2C2CCCCC2)cc1 (centres undefined)	5%	-9%	-18%	-2%	4	-17%
COC(=O)c1cc(NC(=O)C2CC(=O)NC(=NCc3ccc(OC)cc3)S2)cc(C(=O)OC)c1 (centres undefined)	-4%	-1%	1%	6%	12	6%
SMILES	TGFb SMAD3 inh	DT40 TDP1 no CPT	HepG2 viability	TDP1 block	IL-1B inflam inh	TDP1 cell CPT
COc1ccc(F)c(CN2CCC3(CCC(CNC(=O)c4cc(C)nn4C)O3)CC2)c1 (centres undefined)	nt	15µM*	nt	nt	nt	?
Cc1nc2ccccc2n1CCc1nc2c3ccccc3nc(SCc3cccc(F)c3)n2n1	0%	?	3%	1%	nt	?
CC(C)N(C(=O)[C@H]1C[C@H](CC(=O)NCCN2CCOCC2)C(=O)N2CCc3c([nH]c4cc(-c5ccco5)ccc34)[C@]12C)C(C)C	?	?	-28%	5%[56.1 µM]	?	?
Cc1ccccc1Cn1c(Oc2ccccc2F)nc2c1c(=O)n(C)c(=O)n2C	12%	-3%	7%	5%	nt	2%
Cc1nc2[nH]c(=S)[nH]c2c(=O)[nH]1	-1%	-3%	-1%	nt	21	6%
COc1ccc(C2c3ccc4ccccc4c3Oc3ncn(CCO)c(=N)c32)cc1 (centres undefined)	0%	26µM*	-11%	nt	-100*	?
O=C(NCCS(=O)(=O)N1CCC2(CC1)OCCO2)c1ccc(F)cc1	7%	-12%	10%	-3%	8	-4%

From PubChem BioAssay
